In PubChem BioAssay AID1259422 (The Scripps Research Institute Molecular Screening Center, 2018):
Out of some 640,000 compounds screened, about 9,300 (1.5%) were called active. The sample as a whole holds a higher share of actives than the screen did. Unmarked numbers belong to inactive results. Rule as the data show it: active = inhibition above about 32%; inactive = the rest.

Assay: TEAD-YAP interaction inhibition, primary screen, TEAD-YAP interaction inhibitor project, luminescence, HEK-TIYL cells (AID 1259422);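 also: 0% = median of test compound wells and 100% = reference inhibitor wells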
Conditions: TEAD-Gal4/YAP UAS-luciferase luminescence, at 9.12 µM, stronger effect = higher value
Work on `O=C(c1cc2ccccc2oc1=O)N(Cc1ccccc1)c1cccc([N+](=O)[O-])c1` yielded an inhibition of 0.25%.
In the case of `O=c1oc2ccccc2cc1-c1nnc(Nc2cccc3ccccc23)s1`, the inhibition is reported as -25.6%.
With `Nc1nc(SCC(=O)Nc2ccc(F)c(Cl)c2)n[nH]1` the inhibition was 4.23%.
With `Cc1cc(C)cc(NC(=O)CCCn2c(=S)[nH]c3ccccc3c2=O)c1` the inhibition was 34.5% (active).
`FC(F)(F)c1cccc(N2CCN(CCN3CCOCC3)CC2)c1` showed an inhibition of -6.06%.
Work on `COc1ccccc1NS(=O)(=O)c1ccc(Cl)c(C(=O)Nc2ccccc2C)c1` yielded an inhibition of 0.37%.
`O=C(O)c1ccc(N2C(=O)c3cccc4cccc(c34)C2=O)cc1O` showed an inhibition of 9.06%.
In the case of `Cc1cc(C(=O)COC(=O)C2CC2)c(C)n1-c1ccc(F)cc1`, the inhibition is reported as 39% (active).
Work on `Cc1cccc(C(=O)Nc2ncc3c(n2)CC(C)(C)CC3=O)c1` yielded an inhibition of -0.47%.
With `CCOc1ccccc1NS(=O)(=O)c1ccc2c(c1)NC(=O)C(C)C(=O)N2` (centres undefined) the inhibition was -5.49%.
With `Cc1cc(C)nc(NC(N)=NCCC(C)C)n1` the inhibition was 6.21%.
With `Cc1nc(C)n(-c2ccc(Nc3ncc4ccc(-c5cnn(C)c5)cc4n3)cc2)n1` the inhibition was 84.9% (active).
In the case of `COc1ccc(S(=O)(=O)Oc2ccc(C=O)cc2)cc1`, the inhibition is reported as 12.9%.
In the case of `COc1cc(Nc2cc(-c3nocc3-c3cnn(C)c3)ccn2)ccc1N1CCOCC1`, the inhibition is reported as 15%.
With `Cc1cccc(NC(=O)Cn2c(-c3cccs3)noc2=O)c1` the inhibition was 33.3% (active).
With `Fc1cnc(Nc2ccc(N3CCNCC3)cc2)cc1-n1cnc(Nc2ccccc2)n1` the inhibition was 64.6% (active).
In the case of `c1ccc2c(NCCNc3ncnc4sccc34)cccc2c1`, the inhibition is reported as 52.2% (active).
In the case of `O=C(c1ccc2nc(N3CCCCC3)sc2c1)N1CCN(c2ccccc2)CC1`, the inhibition is reported as -69.3%.
`CC(=O)c1cccc(-c2ccc(C(=O)NCCN3CCOCC3)s2)c1` showed an inhibition of -17.5%.
With `Cc1cccc(N2CCN(C(=O)c3cccc(N4C(=O)C(C)CS4(=O)=O)c3)CC2)c1` (centres undefined) the inhibition was -2.6%.
For `CC1CCN(c2cc(NCC(=O)O)c3c4c(onc24)-c2ccccc2C3=O)CC1`, the inhibition was 64% (active).
`N#Cc1ccc(OCC(=O)Nc2ccc3c(c2)C(=O)c2ccccc2C3=O)cc1` gave an inhibition of -21.1%.
For `CCOC(=O)N1CCc2c(sc(NC(=O)c3ccc([N+](=O)[O-])s3)c2C#N)C1`, the inhibition was 3.38%.
Compound `O=C1NC(=Nc2ccc(F)cc2)S/C1=C\c1cccs1` has an inhibition of 7.85%.
For `Cc1c(Cl)cccc1N1C(=O)c2ccc(Oc3ccc(Nc4ncnc5ccccc45)cc3)cc2C1=O`, the inhibition was 2.53%.
For `COCCNC(=O)c1ccc(Sc2ccc(OC)cc2)c([N+](=O)[O-])c1`, the inhibition was -17%.
With `Cc1ncn(-c2ccc(Nc3nccc(-c4cc(C#N)cc(NC5CCN(C)CC5)c4)n3)cc2)n1` the inhibition was 16.9%.
`COc1ccccc1NC(=O)c1oc2cccnc2c1NC(=O)c1ccc(Cl)cc1` showed an inhibition of -6.82%.
With `c1cc(-c2ccc(OC3CCNCC3)cc2)cs1` the inhibition was -27.5%.
Work on `Cc1ccc(NC(=O)Cc2cccc3ccccc23)c([N+](=O)[O-])c1` yielded an inhibition of -15.6%.
`COC(=O)c1ccccc1NC(=O)C(=O)Nc1ccccc1C(=O)OC` showed an inhibition of -3.84%.
`O=C(NCC1CCCN(Cc2nc(-c3ccccc3)cs2)C1)c1cccs1` (centres undefined) gave an inhibition of 9.19%.
For `NC(=O)Cn1c(=O)n(CCCCC(=O)NCc2ccccc2Cl)c(=O)c2ccccc21`, the inhibition was 2.5%.
With `Cc1cc(NCc2ccccc2)nc(-n2nc(C)cc2C)n1` the inhibition was 65.4% (active).
With `Cc1cc(=O)oc2c(OC(=O)c3cc4ccccc4o3)c(OC(=O)c3cc4ccccc4o3)ccc12` the inhibition was -3.97%.
`CN1N=C(C(F)(F)F)/C(=N/OC(=O)c2ccc(Cl)cc2Cl)C1=O` gave an inhibition of 6.23%.
With `O=C(Nc1cccc(O)c1)c1ccc(C(=O)c2ccccc2)o1` the inhibition was 56.8% (active).
In the case of `COc1ccccc1-n1nnc(C(=O)N2CCCCC2)c1N`, the inhibition is reported as -0.58%.
With `CCCNc1cc(CC)nc2c3c(C)cc(C)nc3nn12` the inhibition was -5.94%.
Compound `Nc1nc(N)c2ncn(C3OC(CO)C(O)C3O)c2n1` (centres undefined) has an inhibition of -3.32%.
In the case of `COc1ccc(-c2nc(C)cc(NCc3ccccc3)n2)cc1`, the inhibition is reported as -42.8%.
With `COc1cccc(/C=N/NC(=O)/C(=C/c2ccccc2)NC(=O)c2ccccc2)c1O` the inhibition was 21.1%.
`O=C(Cn1cnc2c(nnn2-c2cccc(F)c2)c1=O)N1CCCCC1` gave an inhibition of 6.15%.
With `COCc1ccc(-c2ccc(OC3CCN(c4ncnc5nc[nH]c45)CC3)cc2)cc1` the inhibition was -7.79%.
With `c1ccc(N2CCN(c3nc(NCc4nc5ccccc5[nH]4)c4ncn(-c5ccsc5)c4n3)CC2)nc1` the inhibition was 68% (active).
For `CC1=C(C(=O)OCc2ccccc2)C(c2cccc([N+](=O)[O-])c2)C2=C(CC(c3cccs3)CC2=O)N1` (centres undefined), the inhibition was 58.1% (active).
In the case of `CC1CCN(S(=O)(=O)c2cc(C(=O)Oc3cccc(NC(=O)c4ccccc4)c3)c(Cl)cc2Cl)CC1`, the inhibition is reported as -2.37%.
Work on `CCC(=O)Nc1ccc(-c2nc3ccccc3o2)cc1` yielded an inhibition of 3.84%.
With `CCOc1ccccc1C1C(C(=O)OC)=C(C)NC2=C1C(=O)CC(c1ccccc1)C2` (centres undefined) the inhibition was -5.16%.
Compound `CN1/C(=C/C(=S)C(C)(C)C)Sc2ccccc21` has an inhibition of -12.6%.
Compound `CC(C)(C)NC(=O)c1cc2nc(-c3ccco3)cc(C(F)(F)F)n2n1` has an inhibition of -0.09%.
`CCOc1cc(Br)c([N+](=O)[O-])cc1OCC` gave an inhibition of -4.81%.
For `Cc1nc2sc(-c3ccccc3)cc2c(=O)o1`, the inhibition was 41% (active).
With `CCN(Cc1ccccc1)S(=O)(=O)c1ccc(F)c(C(=O)Nc2ccc(C)cc2)c1` the inhibition was -16.5%.
`COC(=O)c1cc2occc2n1CC(=O)N(C)c1ccccc1` showed an inhibition of 4.95%.
Compound `COC(=O)C1=C(C)N(CC2CCCO2)C(=O)/C1=C\c1cc(C)n(-c2cccc(C)c2)c1C` (centres undefined) has an inhibition of 0.89%.
With `Cc1ccc2nc(-c3ccc(NC(=O)CCl)cc3)sc2c1` the inhibition was 32% (active).
In the case of `COc1cc(Nc2nc(NCc3cccnc3)nc3c2ncn3-c2ccsc2)cc(OC)c1OC`, the inhibition is reported as 0.91%.
`CC1=C(C#N)C(c2ccc(Cl)cc2Cl)C2=C(CC(c3ccccc3)CC2=O)N1` (centres undefined) showed an inhibition of 11.3%.
Work on `O=C(N/N=C/c1ccc(O)c([N+](=O)[O-])c1)c1ccc2c(c1)OCO2` yielded an inhibition of -20.5%.
`O=C1OC(c2ccccc2Cl)=N/C1=C\c1ccco1` gave an inhibition of 4.9%.
With `Cc1ccc(C(=O)NCCNc2ccc([N+](=O)[O-])cc2)cc1` the inhibition was 1.76%.
With `CCOC(=O)c1c(-c2cccc3ccccc23)csc1NC(=O)/C=C/C(=O)O` the inhibition was 33.5% (active).
In the case of `Nc1ncnc(NCc2ccc(Cl)cc2)c1[N+](=O)[O-]`, the inhibition is reported as -0.74%.
For `Nc1cccc(-c2nc(NCCO)c3ncn(-c4ccccc4)c3n2)c1`, the inhibition was 31.7%.
With `COc1cccc(-c2nn3c(=O)c4ccccc4nc3n2N)c1` the inhibition was 34.2% (active).
In the case of `Cc1ccc(-c2nc3cc(C(C)C)ccc3o2)cc1N`, the inhibition is reported as 80.7% (active).
`O=C1c2ccc(Br)cc2C(=O)N1CNc1cccc(F)c1` gave an inhibition of 2.19%.
In the case of `CCCCc1ccc(-c2nc(C=Nc3cc([N+](=O)[O-])ccc3C)c(O)o2)cc1`, the inhibition is reported as -9.75%.
Compound `CCCOc1ccc(N2C(=O)CC(NCCc3ccc(Cl)cc3)C2=O)cc1` (centres undefined) has an inhibition of -11%.
`COc1cccc(-n2c(SCC(=O)Nc3cccc(O)c3)nnc2-c2ccncc2)c1` gave an inhibition of 1.48%.
In the case of `CC(=O)Nc1ccc(Nc2nc(Nc3ccc(-n4ccnc4)cc3)nc3c2ncn3-c2ccsc2)cc1`, the inhibition is reported as 24.8%.
In the case of `CC(C)(C)c1nc2ccccc2c2nn(CC(=O)N3CCNC(=O)C3(C)C)c(=O)n12`, the inhibition is reported as -10.6%.
`O=C(NCc1cccc(C(F)(F)F)c1)c1csc(Nc2nccc3ccccc23)n1` gave an inhibition of -0.98%.
`O=C(N/N=C/c1cc(Br)ccc1O)c1cc(Br)ccc1O` gave an inhibition of -12%.
Compound `O=C1N=c2ccccc2=C1c1[nH]c(=S)n(-c2ccccc2)c1O` has an inhibition of -4.63%.
For `C=C(C)CONC(=O)c1cnc2scc(C(C)(C)C)n2c1=O`, the inhibition was -7.08%.
Compound `CCN(CC)C(=O)C1CCCN(c2ncnc3c2c(-c2ccccc2)cn3-c2cccc(Cl)c2)C1` (centres undefined) has an inhibition of -12.8%.
Compound `Fc1ccccc1-c1nc(NCC2CCCO2)c2ccccc2n1` (centres undefined) has an inhibition of 25.9%.
Work on `Cc1ccc2nc(-c3cccc(NC(=O)c4cc([N+](=O)[O-])ccc4Br)c3)oc2c1` yielded an inhibition of 6.62%.
Compound `O=C1N[C@H](Cc2ccc(O)cc2)C(=O)N2CCN(C(=O)Oc3ccc(Cl)cc3)C[C@H]12` has an inhibition of -0.03%.
In the case of `CCCOc1ccc2cc(-c3csc(N)n3)c(=O)oc2c1`, the inhibition is reported as 59.4% (active).
With `O=C(Nc1ccc(N2CCC(NCCc3ccco3)CC2)cc1)C1CCCC1` the inhibition was 56.3% (active).
`CCOC(=O)C(CC)Sc1nnc2c(n1)[nH]c1ccc(F)cc12` (centres undefined) gave an inhibition of -2.45%.
With `COc1cccc2c1OC1(CCN(C(=O)Cc3ccc(F)cc3F)CC1)OC2` the inhibition was -1.73%.
`COc1ccc(C(=O)/C=C/Nc2cccc(C(C)O)c2)cc1` (centres undefined) showed an inhibition of -59.6%.
With `COc1cc(C(=O)N/N=C\c2ccc(-c3cccc(C(=O)O)c3)o2)cc(OC)c1OC` the inhibition was 64.9% (active).
`Cc1cccc(Nc2nc(-c3ccc(I)cc3)cs2)c1` showed an inhibition of -33.1%.
Work on `CCc1nnc2sc(-c3ccc(NC(=O)COc4ccccc4[N+](=O)[O-])cc3)nn12` yielded an inhibition of 1.75%.
